Experimental data taken from PubChem BioAssay AID652040 (Broad Institute, 2013).
Results with a measured potency or affinity are listed apart. Active and inactive are the calls of the source.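 The calls were made as follows: active = falling luciferase signal whose fitted half-maximal concentration is at most twice the top tested dose; inconclusive = flat inhibition between 30 and 70% or a poor curve fit; inactive = the rest.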

Test: off-target signal loss in HeLa-CEM21 co-culture – HeLa F-luc CTL cells, cherry-picked, counter-screen for HIV-1 Env fusion inhibitor project, dose response (AID 652040);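 also: 0% = median of neutral control wells and -100% = doxycycline 40 µg/mL wells; more negative values mean stronger loss of luciferase signal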
Details: HeLa-F-luc CTL cells with CEM21, firefly luciferase counterscreen; series mostly up to 35 µM; activity change, negative = inhibition: at the top concentration

| SMILES | activity change, negative = inhibition |
| --- | --- |
| Cc1nc2sc(C(c3ccco3)N3CCC(Cc4ccccc4)CC3)c(O)n2n1 (stereo unspecified) | 36.4% (inactive) |
| CC1CN(S(=O)(=O)c2cc(C(=O)NCCC3=CCCCC3)ccc2Cl)CC(C)O1 (stereo unspecified) | 66.4% [at 16 µM] (inactive) |
| O=C(COC(=O)c1cccc(S(=O)(=O)N2CCOCC2)c1)NCc1ccccc1 | 5.14% (inactive) |
| CS(=O)(=O)N1CCN(c2ccccc2NC(=O)C(c2ccccc2)c2ccccc2)CC1 | 24.4% (inactive) |
| Cc1ccc(-c2nnc(N3CCN(C(=O)COc4ccccc4)CC3)c3ccccc23)cc1 | -11% (inactive) |
| CC(c1nc2ccccc2c(=O)[nH]1)N(C)CCOc1ccc(Cl)cc1 (stereo unspecified) | 0.95% (inactive) |
| CC(=O)C1=C(C)NC(=S)NC1c1ccccc1 (stereo unspecified) | 7.35% (inactive) |
| CC1(C)N=C(N)N=C(N)N1CCCCc1ccccc1 | -18.5% (inactive) |
| COC(=O)[C@H](Cc1ccccc1)NC(=O)Cn1cnc(C(=O)Nc2ccc(C)c(C)c2)n1 | 21.9% (inactive) |
| CCNC1CCC(Nc2ccnc3cc(Cl)ccc23)CC1 (stereo unspecified) | 62.5% (inactive) |
| CC(OC(=O)c1ccc(NC(=O)CC#N)cc1)C(=O)NCCC1=CCCCC1 (stereo unspecified) | 40.1% (inactive) |
| O=C(Nc1cccn(Cc2c(Cl)cccc2Cl)c1=O)c1ccc(Cl)cc1 | -3.49% (inactive) |
| COc1ccc(NS(=O)(=O)c2cccc(C(=O)NNC(=O)CNC(=O)c3ccc(C)cc3)c2)cc1 | 14.4% (inactive) |
| C=CC[n+]1c(-c2ccc(OC)c(OC)c2)csc1NNC(=O)Nc1ccccc1 | 22.1% (inactive) |
| C=CCOc1c(Br)cc(CNc2ccc(NC(=O)C(C)C)c(OC)c2)cc1OC | 3.89% (inactive) |
| COc1ccc(CCN(Cc2cccs2)S(=O)(=O)c2ccc(-n3cnnn3)cc2)cc1OC | -12.3% (inactive) |
| COc1ccccc1S(=O)(=O)n1cc(Cc2ccccc2)c(N)n1 | 0.656% (inactive) |
| O=C(Nc1ccc(S(=O)(=O)N2CCN(Cc3ccccc3)CC2)cc1)c1cnccn1 | 16.4% (inactive) |
| COc1ccc(-c2nnc(Nc3nc4c(OC)cccc4s3)o2)cc1 | 9.73% (inactive) |
| COc1ccc(OC)c(NC(=O)COc2ccc3c(c2)CCC3)c1 | 27.4% (inactive) |
| C=CCNc1nc2c(c(=O)n(C)c(=O)n2C)n1CCCCCC | 41% (inactive) |
